Bioassay records: PubChem, National Center for Advancing Translational Sciences (NCATS)
RECQ1 inh-1: qHTS Assay for Inhibitors of RecQ-Like Dna Helicase 1 (RECQ1); ATP-dependent DNA helicase Q1 (Homo sapiens), P46063; hit rate 0.54% among 240,000; RECQ1 DNA unwinding, red fluorescence kinetic read; Potency, µM (highest dose often 57.3 µM), without a hit: top-dose activity, negative = inhibition, actives largely listed as inhibitors;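 note: plate controls were vehicle for no effect and no enzyme for full effect; nearly all actives have a fitted effect of over 30% in size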
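RECQ1T1 50 nM; forked duplex (20 bp + 30-nt ss tails) 200 nM, ATP 2 mM final; pH 8.0, 2 mM MgCl2, 2.5 ug/ml poly(dI-dC); 15 min compound preincubation; discontinuous kinetic read over 2 h at RT.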
WRN inhibitor: qHTS for Inhibitors of WRN Helicase; Bifunctional 3'-5' exonuclease/ATP-dependent helicase WRN (Homo sapiens), Q14191; WRN helicase unwinding, fluorescent forked duplex, kinetic; AID 651768, 2012; Potency, µM (highest dose often 114 µM), for inactives: at the highest dose activity change, negative = inhibition, hits mostly inhibitors; hit rate 0.46% among 360,000; note: nearly all actives have a fitted effect of over 55% in size
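Fluorescence dequenching readout, ex 525 nm/em 598 nm, kinetic mode: forked duplex DNA (100 nM final) with adjacent fluorophore and quencher unwound by WRN (20 nM final) with 2 mM ATP. Compound preincubation 15 min, room temperature.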
BLM inh: qHTS Assay for Inhibitors of Bloom's syndrome helicase (BLM) | hit rate 0.2% among 350,000 | recombinant BLM DNA unwinding, fluorescence dequenching | Potency, µM (doses to about 56.1 µM), inactives show at the highest dose activity change, negative = inhibition, actives largely listed as inhibitors;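 note: plate controls were vehicle for no effect and no enzyme for full effect; nearly all actives have a fitted effect of over 35% in size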
APE1 inh-1: qHTS Assay for Inhibitors of the Human Apurinic/apyrimidinic Endonuclease 1 (APE1). DNA repair nuclease/redox regulator APEX1 (Homo sapiens), P27695. recombinant APE1, TAMRA/BHQ-2 abasic DNA cleavage fluorescence. Potency, µM (top dose mostly 65.8 µM), for the others: top-dose activity change, negative = inhibition, usual class: inhibitors. hit rate 0.35% among 350,000. AID 2517, 2012;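 note: plate controls were vehicle for no effect and reference inhibitor for full effect; nearly all actives have a fitted effect of over 55% in size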
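Step 1: APE1 (0.75 nM) with compound, 15 min RT. Step 2: add 50 nM fluorophore/quencher THF duplex. Step 3: three fluorescence reads 60 s apart (525/598 nm); read 3 minus read 1 = reaction progress.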
L3MBTL1 inh: qHTS Assay for the Inhibitors of L3MBTL1; AlphaScreen L3MBTL1–H3K9me1 peptide binding; Potency, µM (doses to about 57.1 µM), inactives show top-dose activity, negative = inhibition, most hits filed as inhibitors; hit rate 0.66% among 230,000; AID 485360, 2010; note: nearly all actives have a fitted effect of over 60% in size
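Displacement of a biotinylated histone H3(1-15) peptide monomethylated at Lys9 (75 nM) from L3MBTL1 (50 nM) was measured by AlphaScreen after a 30 min room-temperature compound incubation; cefsulodin titration served as intraplate control.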
FEN1 inh: qHTS Assay for the Inhibitors of Human Flap endonuclease 1 (FEN1). P39748. AID 588795, 2011. Recombinant FEN1 flap cleavage, fluorescence, 15 min. hit rate 0.35% among 390,000. Potency, µM (doses to about 114 µM), for the others: at the highest dose activity change, negative = inhibition, actives largely listed as inhibitors; note: nearly all actives have a fitted effect of over 65% in size
Target sequence (P39748 whole entry, looked up): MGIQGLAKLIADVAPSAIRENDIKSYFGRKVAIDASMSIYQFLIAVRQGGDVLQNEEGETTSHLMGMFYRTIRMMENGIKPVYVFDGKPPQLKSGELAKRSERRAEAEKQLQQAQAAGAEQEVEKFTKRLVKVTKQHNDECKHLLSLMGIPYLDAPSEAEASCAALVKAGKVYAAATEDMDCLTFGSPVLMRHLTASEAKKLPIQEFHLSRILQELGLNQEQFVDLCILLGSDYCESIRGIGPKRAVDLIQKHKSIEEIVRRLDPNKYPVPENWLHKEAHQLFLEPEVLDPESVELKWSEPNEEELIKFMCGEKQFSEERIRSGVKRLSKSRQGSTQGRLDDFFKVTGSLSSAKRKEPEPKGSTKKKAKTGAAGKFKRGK
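Enzyme 10 nM, 15 min RT preincubation with compound; start with substrate 50 nM final; reads at 0 and 15 min; qHTS titration, four-parameter Hill fit.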
DNA dye displace: Counterscreen for APE1 Inhibitors: Fluorescent Dye Displacement Assay | hit rate 7% among 480 | DNA fluorescent dye displacement counterscreen, fluorescence | shares compounds with APE1 inh-1 | Potency, µM (series often up to 28.5 µM), for the others: at the highest dose activity change, negative = inhibition, usual class: inhibitors;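 note: loss of thiazole orange fluorescence as the dye is displaced from duplex DNA; 0% = ThO with dsDNA and no compound and -100% = ThO without dsDNA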
EndoIV counter: Counterscreen for APE1 Inhibitors: qHTS Assay for Inhibitors of Endonuclease IV; Potency, µM (series often up to 27.1 µM), inactives show top-dose activity change, negative = inhibition, most hits filed as inhibitors; E. coli Endo IV, fluorogenic AP-site DNA cleavage; shares compounds with APE1 inh-1; AID 2565, 2010; hit rate 4% among 560;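 note: plate controls were uninhibited enzyme wells for no effect and no enzyme buffer wells for full effect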
APE1 inh-2: Confirmation qHTS Assay for Inhibitors of the Human Apurinic/apyrimidinic Endonuclease 1 (APE1). shares compounds with APE1 inh-1. purified APE1, fluorogenic abasic-site DNA cleavage. Potency, µM (highest dose often 57.1 µM), for the others: at the top dose activity change, negative = inhibition, hits mostly inhibitors. hit rate 44% among 750; note: nearly all actives have a fitted effect of over 30% in size
APE1 FP: qHTS FP-Based Assay for Inhibitors of the Human Apurinic/apyrimidinic Endonuclease 1 (APE1) | shares compounds with APE1 inh-1 | APE1 binding to TAMRA-labelled double-stranded DNA, fluorescence polarization displacement | Potency, µM (highest dose often 28.5 µM), for the others: top-dose activity, negative = inhibition, usual class: inhibitors | hit rate 7% among 480 | AID 2573, 2010
RECQ1 conf: Confirmation qHTS Assay for Inhibitors of RecQ-Like Dna Helicase 1 (RECQ1) | shares compounds with RECQ1 inh-1 | Potency, µM (series often up to 229 µM), for inactives: at the top dose activity change, negative = inhibition, hits mostly inhibitors | hit rate 28% among 610 | AID 2708, 2010 | RECQ1 helicase DNA unwinding, fluorescence; note: nearly all actives have a fitted effect of over 45% in size
RECQ1 inh-2: Confirmation qHTS Assay for Inhibitors of RecQ-Like Dna Helicase 1 (RECQ1) - Round 2 Cherry Picks; shares compounds with RECQ1 inh-1; recombinant RECQ1 DNA unwinding, red fluorescence; Potency, µM (highest dose often 119 µM), for inactives: top-dose activity, negative = inhibition, most hits filed as inhibitors; hit rate 15% among 1,100; AID 504841, 2011; note: nearly all actives have a fitted effect of over 50% in size
Numbers without * were called inactive; ? = inconclusive; . = not tested or not shown; [ ] = dose if it differs, or a comment. This is a sample that favours compounds with a hit; in the whole collection about 1% have one here. Calls come from the whole dose curve; as a rule, active = well fitted curve in the direction sought with a large enough effect; inconclusive = small, poorly fitted or top-dose-only effect, or another doubt; inactive = no such curve, though single readings can be large; an effect the other way counts as inactive or inconclusive. Unless noted, % is set by controls: 0 for no effect and ±100 for the full control effect; potency is the fitted concentration of half-maximal effect.

SMILES	RECQ1 inh-1	WRN inhibitor	BLM inh	APE1 inh-1	L3MBTL1 inh	FEN1 inh	DNA dye displace	EndoIV counter	APE1 inh-2	APE1 FP	RECQ1 inh-2	others
CCNC(=O)C1(C)CCN(Cc2csc(-c3ccccc3)n2)C1 (stereo not given)	.	1%	.	.	.	.	.	.	.	.	.
CNC(=O)COC(=O)c1c2c(nc3ccccc13)CCC2	?	-17%[57.1 µM]	-12%	-5%	?	?	.	.	.	.	?
O=C1CCCC2=C1C(c1ccc(O)c(O)c1)Nc1ccc3ncccc3c12 (stereo not given)	?	?	?	14µM*	?	?	?	17%	?	-2%	?
Cc1ccccc1-c1ccc2ncnc(NCc3cccs3)c2c1	?	.	-25%	7.1µM*	.	.	?	-96%[57.1 µM]	14µM*	46%[57.1 µM]	.
O=[N+]([O-])c1cc(/C=N\Nc2nccs2)ccc1O	11µM*	.	28µM*	7.1µM*	.	.	10µM*	16%	1.6µM*	8.9µM*	.
